The panel holds about 83,000 compounds, 20% with a hit somewhere; the sample as a whole holds those more often.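 How to read the values: 0–100, growth inhibition (40 = 60% inhibited); 0, no net growth; -100 to 0, cell death (-40 = 40% of starting cells died; -100 = all dead).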 The source made the active and inactive calls. Rule for the calls: active = growth percent below 10; inactive = the rest.
system: MDA-MB-468 breast; experiment: NCI-60 one-dose screen, 48 h (100 = growth as untreated, 0 = no growth, -100 = all killed); conditions: 10 µM unless noted

| SMILES | growth |
| --- | --- |
| C=CC(=O)N1CC=C(c2cc3c(N[C@H](C)c4ccccc4)ncnc3[nH]2)CC1 | 33.3% (inactive) |
| Cc1ccc(-c2ccc(Nc3ccccc3)nn2)cc1S(N)(=O)=O | 64% (inactive) |
| CC(=O)c1ccc(NC(=O)CSc2nnc(-c3cc(-c4ccc(C)cc4)nc4ccccc34)o2)cc1 | 95.4% (inactive) |
| c1c[nH]c(CNC2CCCCC2)c1 | 141% (inactive) |
| COc1cccc2c1C(=O)c1c(O)c3c(c(O)c1C2=O)C[C@](O)(C(=O)CO)C[C@H]3O[C@@H]1C[C@@H](NC(=O)CCCN(C)C2(c3ccc(F)cc3)CC3CCC2C3)[C@H](O)[C@@H](C)O1 (some centres undefined) | -82.4% (active) |
| COc1ccc(NC(=O)c2ccc3c(c2)nc(-c2cc4ccccc4[nH]c2=O)n3-c2cc(C(C)(C)C)[nH]n2)cc1 | 95% (inactive) |
| O=C(NCc1ccco1)Nc1cccc2c(NC(=O)NCc3ccco3)cccc12 | 85.7% [100 µM] (inactive) |
| Cc1cc(Nc2nc(SCc3ccc(C(=O)Nc4ccc(F)cc4N)cc3)nn3cccc23)n[nH]1 | 47.7% (inactive) |
| C[C@@H]1CC[C@@H]2[C@@H]1[C@H](OC(=O)/C=C/c1ccccc1)[C@]1(c3ccccc3)C[C@@H](OC(=O)CO)[C@@]2(C)O1 | 87.5% (inactive) |
| CC(=O)Nc1cccc(C2=CC(c3ccc(C)cc3)n3ncnc3N2)c1 (centres undefined) | 92.7% (inactive) |
| O=C(Nc1ccc(Cl)cc1)c1cc2c(cc1O)[nH]c1ccccc12 | -17.6% (active) |
| O=C(N/N=C\c1cc(Br)cc(Br)c1O)N/N=C/c1cc(Br)cc(Br)c1O | 57.7% (inactive) |
| O=S(=O)(NCCNc1cc(-c2cn(-c3ccccc3)nc2-c2cccc(O)c2)ccn1)c1ccccc1 | 34.2% (inactive) |
| COC(=O)c1ccc(NC2=C(Cl)C(=O)C(C)=C(C)C2=O)cc1 | -45.9% (active) |
| CCCCCC(CCCCC)C(=O)O | 116% (inactive) |
| CN(N)c1nc2sc3c(c2c(=O)[nH]1)CCCC3 | 113% (inactive) |
| C#Cc1cc(C(=O)Nc2ccc(CN3CCN(C)CC3)c(C(F)(F)F)c2)ccc1C | 66.5% (inactive) |
| COc1cc(NC(=O)CCSc2nc3ccc(Cl)cc3c(=O)n2Cc2ccccc2)cc(OC)c1OC | 93% (inactive) |
| CC(C)(C)CC(C)(C)Nc1c(-c2ccncc2)nc2cnccn12 | 87.5% (inactive) |
| O=C1Nc2ccccc2/C1=C/c1cccn1CCCCCCn1c2ccccc2c(=O)c2ccccc21 | 8.47% (active) |
| CC(=O)c1cc2c(N)c(C(=O)Nc3cccc(F)c3C)sc2nc1C | 54.2% (inactive) |
| COc1cccc(/C=N/Nc2nc3ccccc3s2)c1OC | 80.3% (inactive) |
| COC(=O)c1cnc2c(c1)Oc1ccccc1-c1ccnn1-2 | 101% (inactive) |
| N=C1c2nc3n(c2C(=O)c2nc4n(c21)CCCC4)CCCC3 | 68.1% (inactive) |
| Cc1ccccc1C(c1ccccc1)c1ccccc1C | 50.3% (inactive) |
| CCOC(=O)c1ccc2c(c1)nc(-c1ccc(Cl)cc1)n2-c1cc(C(C)(C)C)[nH]n1 | 18.7% (inactive) |
| C=C(C)[C@@H]1CC[C@]2(C(=O)N3CCN(C)CC3)CC[C@]3(C)[C@H](CC[C@@H]4[C@@]5(C)CC(CCCNC(C)=O)(CCCNC(C)=O)[C@H](OC(C)=O)C(C)(C)[C@@H]5CC[C@]43C)[C@@H]12 | 99.2% (inactive) |
| COc1ccc(-c2cc(-c3cccnc3)nc3sc4c(Cl)nnnc4c23)cc1OC | 80.1% (inactive) |
| CC1(C)CC[C@]23CC[C@]4(C)[C@H](CC[C@@H]5[C@@]6(C)C/C(=C/c7cccnc7)C(=O)C(C)(C)[C@@H]6CC[C@]54C)[C@H]2[C@H]1OC3=O | 56.9% [100 µM] (inactive) |

From PubChem BioAssay (NCI)
